Test results from PubChem BioAssay AID1159580 (chemical genetic matrix, 2015).
The campaign covered roughly 5,500 compounds. About 2,000 (36%) were called active. Another 18% or so got no clear call; they are omitted. Cut-off read from the data, not from the text of the source: active = normalized growth mostly below about 0.91 (no sharp cut-off); inconclusive = no clear call, values can overlap the other calls; inactive = mostly above about 0.92. The list shows a part of the results.

Test: chemical genetic growth profiling, strain panel (AID 1159580);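 note: tested at 20 µM; growth read once vehicle control cultures reached saturation at 30 °C; 1 = growth at the plate median or of vehicle wells; lower values mean less growth of the strain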
Settings: growth OD

Measured: normalized growth

COc1cc(/C=C/C(=O)O)cc(OC)c1OC
inactive: S. cerevisiae deletion strains, locus YJR043C, strain POL32, active compounds read low 0.999 | S. cerevisiae deletion strains, locus YJR066W, strain TOR1, active compounds read low 1.02 | S. cerevisiae deletion strains, locus YKL009W, strain mrt4, active compounds read low 1.03 | S. cerevisiae deletion strains, locus YKL068W, active compounds read low 1.02 | S. cerevisiae deletion strains, locus YKL085W, strain MDH1 (second series), active compounds read low 1.01 | S. cerevisiae deletion strains, locus YKL085W, strain MDH1, active compounds read low 1.01 | S. cerevisiae deletion strains, locus YKL160W, strain elf1, active compounds read low 0.985 | S. cerevisiae deletion strains, locus YKR001C, strain vps1, active compounds read low 1 | S. cerevisiae deletion strains, locus YKR026C, strain gcn3, active compounds read low 0.985 | S. cerevisiae deletion strains, locus YKR091W, strain srl3, active compounds read low 0.98 | S. cerevisiae deletion strains, locus YLL001W, strain dnm1, active compounds read low 0.969 | S. cerevisiae deletion strains, locus YLL026W, active compounds read low 0.995 | S. cerevisiae deletion strains, locus YLL041C, strain sdh2, active compounds read low 0.999 | S. cerevisiae deletion strains, locus YLR027C, strain aat2, active compounds read low 0.998 | S. cerevisiae deletion strains, locus YLR039C, strain RIC1, active compounds read low 1.04 | S. cerevisiae deletion strains, locus YLR058C, strain SHM2, active compounds read low 1.02 | S. cerevisiae deletion strains, locus YLR102C, strain apc9, active compounds read low 1.02 | S. cerevisiae deletion strains, locus YLR113W, strain HOG1, active compounds read low 1.03 | S. cerevisiae deletion strains, locus YLR221C, strain rsa3, active compounds read low 1 | S. cerevisiae deletion strains, locus YLR258W, strain gsy2, active compounds read low 0.993 | S. cerevisiae deletion strains, locus YLR262C, strain YPT6 (second series), active compounds read low 0.994 | S. cerevisiae deletion strains, locus YLR262C, strain YPT6, active compounds read low 1.01 | S. cerevisiae deletion strains, locus YLR268W, strain sec22, active compounds read low 1.02 | S. cerevisiae deletion strains, locus YLR320W, strain mms22, active compounds read low 0.995 | S. cerevisiae deletion strains, locus YLR330W, strain CHS5, active compounds read low 1.01 | S. cerevisiae deletion strains, locus YLR342W, strain FKS1 (second series), active compounds read low 0.999 | S. cerevisiae deletion strains, locus YLR342W, strain FKS1, active compounds read low 0.986 | S. cerevisiae deletion strains, locus YLR357W, strain rsc2, active compounds read low 0.993 | S. cerevisiae deletion strains, locus YLR370C, strain arc18, active compounds read low 0.992 | S. cerevisiae deletion strains, locus YLR371W, strain rom2, active compounds read low 1.06 | S. cerevisiae deletion strains, locus YLR384C, strain iki3, active compounds read low 0.986 | S. cerevisiae deletion strains, locus YLR418C, strain cdc73, active compounds read low 0.975 | S. cerevisiae deletion strains, locus YML016C, strain PPZ1, active compounds read low 1.01 | S. cerevisiae deletion strains, locus YML032C, strain rad52, active compounds read low 1.03 | S. cerevisiae deletion strains, locus YML120C, strain ndi1, active compounds read low 1 | S. cerevisiae deletion strains, locus YML124C, strain tub3, active compounds read low 1.02 | S. cerevisiae deletion strains, locus YMR058W, strain fet3, active compounds read low 0.997 | S. cerevisiae deletion strains, locus YMR078C, strain ctf18, active compounds read low 1.05 | S. cerevisiae deletion strains, locus YMR125W, strain sto1, active compounds read low 0.965 | S. cerevisiae deletion strains, locus YMR129W, active compounds read low 0.996 | S. cerevisiae deletion strains, locus YMR205C, strain PFK2, active compounds read low 0.984 | S. cerevisiae deletion strains, locus YMR223W, strain ubp8, active compounds read low 1.04 | S. cerevisiae deletion strains, locus YMR231W, strain pep5, active compounds read low 0.981 | S. cerevisiae deletion strains, locus YMR263W, strain SAP30, active compounds read low 1.01 | S. cerevisiae deletion strains, locus YMR307W, strain GAS1, active compounds read low 1.04 | S. cerevisiae deletion strains, locus YNL067W, strain RPL9B, active compounds read low 1.01 | S. cerevisiae deletion strains, locus YNL071W, strain lat1, active compounds read low 0.991 | S. cerevisiae deletion strains, locus YNL183C, strain NPR1, active compounds read low 1.03 | S. cerevisiae deletion strains, locus YNL209W, strain ssb2, active compounds read low 0.996 | S. cerevisiae deletion strains, locus YNL233W, strain BNI4, active compounds read low 0.999 | S. cerevisiae deletion strains, locus YNL248C, strain rpa49, active compounds read low 1 | S. cerevisiae deletion strains, locus YNL250W, strain rad50, active compounds read low 1.02 | S. cerevisiae deletion strains, locus YNL271C, strain bni1, active compounds read low 1.02 | S. cerevisiae deletion strains, locus YNL298W, strain CLA4, active compounds read low 1.03 | S. cerevisiae deletion strains, locus YNL307C, strain MCK1, active compounds read low 1.02 | S. cerevisiae deletion strains, locus YNL322C, strain KRE1 (second series), active compounds read low 0.99 | S. cerevisiae deletion strains, locus YNL322C, strain KRE1, active compounds read low 1.01 | S. cerevisiae deletion strains, locus YNR049C, strain mso1, active compounds read low 0.988 | S. cerevisiae deletion strains, locus YNR052C, strain pop2, active compounds read low 1.01 | S. cerevisiae deletion strains, locus YOL006C, strain TOP1, active compounds read low 1.04 | S. cerevisiae deletion strains, locus YOL012C, strain htz1 1.26 | S. cerevisiae deletion strains, locus YOL147C, strain pex11, active compounds read low 1.02 | S. cerevisiae deletion strains, locus YOR001W, strain rrp6, active compounds read low 1.03 | S. cerevisiae deletion strains, locus YOR061W, strain CKA2, active compounds read low 1.02 | S. cerevisiae deletion strains, locus YOR069W, strain VPS5, active compounds read low 1.01 | S. cerevisiae deletion strains, locus YOR070C, strain gyp1, active compounds read low 0.991 | S. cerevisiae deletion strains, locus YOR080W, strain dia2, active compounds read low 0.983 | S. cerevisiae deletion strains, locus YOR083W, strain WHI5, active compounds read low 0.972 | S. cerevisiae deletion strains, locus YOR106W, strain vam3, active compounds read low 0.961 | S. cerevisiae deletion strains, locus YOR136W, strain idh2, active compounds read low 1.01 | S. cerevisiae deletion strains, locus YOR144C, strain elg1, active compounds read low 1.01 | S. cerevisiae deletion strains, locus YOR184W, strain ser1, active compounds read low 1.04 | S. cerevisiae deletion strains, locus YOR231W, strain MKK1, active compounds read low 1.06 | S. cerevisiae deletion strains, locus YOR265W, strain rbl2, active compounds read low 0.983 | S. cerevisiae deletion strains, locus YOR270C, strain vph1, active compounds read low 0.998 | S. cerevisiae deletion strains, locus YOR290C, strain snf2, active compounds read low 0.954 | S. cerevisiae deletion strains, locus YOR316C, strain cot1, active compounds read low 1.02 | S. cerevisiae deletion strains, locus YPL051W, strain arl3, active compounds read low 1 | S. cerevisiae deletion strains, locus YPL078C, strain atp4, active compounds read low 0.987 | S. cerevisiae deletion strains, locus YPL106C, strain sse1, active compounds read low 0.972 | S. cerevisiae deletion strains, locus YPL240C, strain hsp82, active compounds read low 0.989 | S. cerevisiae deletion strains, locus YPL256C, strain CLN2, active compounds read low 0.999 | S. cerevisiae deletion strains, locus YPR119W, strain clb2, active compounds read low 1.03 | S. cerevisiae deletion strains, locus YPR141C, strain kar3, active compounds read low 1.03 | S. cerevisiae deletion strains, locus YPR163C, strain tif3, active compounds read low 1.03 | S. cerevisiae deletion strains, locus YPR167C, strain met16, active compounds read low 1.02 | S. cerevisiae deletion strains, strain wtn01, active compounds read low 1.01 | S. cerevisiae strains, strain wild type, active compounds read low 1.01
